Hit rate of the full screen: of about 3,300 compounds, about 280 (8.5%) were called active. This is one part of a sample in which actives are shown more often than they occur.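 How the source made its calls: active means mean growth inhibition over the two runs of 50% or more; inactive means mean growth inhibition under 50%.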
Assay: A549 NSCLC cell proliferation inhibitors – ATP luminescence, human non-small cell lung line, primary screen (AID 371);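 further: compound exposure lasted 72 h before the ATP read; 0% = untreated cell signal and 100% = no luminescence left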
Settings: at 10 µM, stronger effect = higher value

Growth inhibition, active:
CC(C)Cc1nc(N2CCN(C(=O)c3ccco3)CC2)c(C#N)c2c1CCC2 57.2%
COc1cccc(-c2nnc3sc(C4CCCCC4)nn23)c1 73.3%
Nc1nc(F)nc2c1ncn2[C@@H]1O[C@H](CO)[C@@H](O)[C@@H]1O 73.1%
Cn1c(NCC(O)c2ccccc2)nc2c1c(=O)n(Cc1ccc(Cl)c(Cl)c1)c(=O)n2C (centres undefined) 88%
Cc1ccc2[nH]c3c(c2c1)CN(C(=O)CN1CCCc2ccccc21)CC3 69%
Cc1ccc2[nH]c3c(N4CCN(Cc5ccc6c(c5)OCO6)CC4)ncnc3c2c1 83.9%
CCCCCNc1nc(N2CCCC2)c2c(c1C#N)CCN(C)C2 95.5%
C1CCC(C(CC2CCCCN2)C2CCCCC2)CC1 (centres undefined) 91.8%
Cc1ccc(CNC(=O)c2cc3c(=O)n4ccccc4nc3n(Cc3ccco3)c2=N)cc1 92.5%
c1ccc(CN2CCN(c3ncnc4c3[nH]c3ccccc34)CC2)cc1 63%
CC1(C)Cc2c(sc3c4nnnn4c4nnnn4c23)CO1 62.4%
Cc1nc2sccn2c(=O)c1CCN1CCC(=C(c2ccccc2)c2ccc(F)cc2)CC1 88.3%
CCCCc1oc2ccccc2c1C(=O)c1cc(I)c(OCCN(CC)CC)c(I)c1 83.4%
CCCCN(CCCC)C(=O)CSc1nnc2n(C)c(=O)c3c4c(sc3n12)CCCC4 70%
N=c1c2c(-c3ccccc3)c(-c3ccccc3)n(Cc3ccccc3)c2ncn1CCCn1ccnc1 91.5%
CC(=O)O[C@@]12CO[C@@H]1C[C@H](O)[C@@]1(C)C(=O)[C@H](O)C3=C(C)[C@@H](OC(=O)[C@H](O)[C@@H](NC(=O)OC(C)(C)C)c4ccccc4)C[C@](O)([C@@H](OC(=O)c4ccccc4)[C@H]21)C3(C)C 55.2%
Cn1c(=O)c2c(nc(NCc3ccc4c(c3)OCO4)n2Cc2ccccc2)n(C)c1=O 67.4%
c1cc2c(cc1C1=Nn3c(nnc3C3CCCCC3)SC1)OCO2 50.2%
CCCSc1nnc(NC(=O)Nc2ccc(F)cc2)s1 70.3%
COc1ccccc1C(=O)NC(=Nc1nc2ccccc2o1)NC(=O)c1ccccc1OC 67.3%

Growth inhibition, inactive:
CC1(C)Cc2c(oc3ncn4ncnc4c23)CO1 0.31%
CC1(C)Cc2c(c(-c3ccccc3)nc(N3CCCC3)c2C(N)=O)CO1 7.2%
c1cncc(-c2nnc3sc(-c4ccco4)nn23)c1 3.63%
O=C(O)CCCCCN1C(=O)CCC1=O -0.47%
[N-]=[N+]=CC(=O)c1ccnc(C(=O)C=[N+]=[N-])c1 23.6%
CCOC(=O)C1CCN(c2nc3ccccc3nc2C(C#N)C(=O)NCCc2ccccc2)CC1 (centres undefined) 30.8%
Cc1cc(=O)oc(C)c1C(=O)NCC(C)C -13.9%
CC12CN3CC(=O)N4CC5(C)CN(CC(C)(C4)C5=O)C(=O)CN(C1)CC(C)(C3)C2=O 1.18%
CC(C(=O)N1CCCCC1)N1C(=O)c2ccccc2C1=O (centres undefined) -14.3%
COC(=O)CC1=C(C(=O)OC)C(c2ccncc2)C(C#N)=C(N)O1 (centres undefined) 3.31%
CCN(CC)CCCN1C(=O)C(=O)/C(=C(/O)c2ccc3c(c2)CC(C)O3)C1c1cccnc1 (centres undefined) 1.89%
OCCOCCNc1ncnc2c1cnn2-c1ccccc1 5.28%
O=C(Nc1ccccn1)c1ccc(=O)[nH]n1 5.88%
COc1ccc(/C(O)=C2\C(=O)C(=O)N(c3cc(C)on3)C2c2ccccc2OC)cc1 (centres undefined) -10.7%
COc1cc(-c2nn3c(C4CCCCC4)nnc3s2)cc(OC)c1OC 18.1%
O=C(Nc1ccc2c(c1)OCCO2)c1ccc(Br)o1 19.2%
COC(=O)c1ccc(C2/C(=C(\O)c3cccc(OC)c3)C(=O)C(=O)N2CCCN(C)C)cc1 (centres undefined) 1.92%
CCOC(=O)c1c(C)[nH]sc1=S 3.75%
c1ccc(-n2ncc3c(NCC4CCCO4)ncnc32)cc1 (centres undefined) 33.8%
CCOC(=O)CCNc1n[nH]c(=O)[nH]c1=O 4.05%
COC(=O)c1sc(NC(=O)c2oc3ccccc3c2C)nc1C 33.4%
CC(C)(C)NCC(=O)c1c[nH]c2ccccc12 -2.93%
O=C1c2ccccc2C(=O)N1c1ncccn1 8.95%
CCN1CCc2c(C#N)c(NCc3ccccc3)nc(NCCO)c2C1 3.07%
COCCOC(=O)c1c(C)nc(SCC(=O)Nc2ccc(C)cc2)c(C#N)c1-c1ccco1 3.22%
COc1ccc2[nH]c(C)c(C(=O)CN3CCOCC3)c2c1 -6.74%
Cc1cc(=O)oc(C)c1C(=O)NCC(C)NC(=O)c1c(C)cc(=O)oc1C (centres undefined) 0.25%
Nc1nnc(Cc2ccc(Cl)c(Cl)c2)s1 18.2%
COc1ccc(N(CN2C(=O)C3C4C=CC(C4)C3C2=O)C(=O)c2ccco2)cc1 (centres undefined) 4.02%
COCCOC(=O)C1=C(C)NC(C)=C(C(=O)OC(C)C)C1c1cccc([N+](=O)[O-])c1 (centres undefined) 34.4%
COCCCn1c2nc3ccccc3nc2c2c(=O)n(CC3CCCO3)cnc21 (centres undefined) 3.37%
Cc1nn(C)cc1/C=N/n1nnnc1N 3.1%
O=C(Nc1cccnc1)c1cccnc1 -4.29%
Cc1ccc(-c2nn3c(-c4cccc(Cl)c4)nnc3s2)cc1 45%
O=c1cc(N2CCCCC2)nc2n1CCCS2 8.96%
COc1ccc(Cn2ccnc2)cc1Br 7.92%
COc1ccccc1NC(=O)CSc1nnc(-c2ccc(NC(C)=O)cc2)n1C -3.92%
Cc1cc(C)nc(N(C#N)CN2C(=O)c3ccccc3C2=O)n1 -0.78%
CC1(C)Cc2c(c(N3CCOCC3)nc3sc4c(NCc5ccco5)nnnc4c23)CS1 32.9%
COc1ccc(/C(O)=C2/C(=O)C(=O)N(CCN3CCOCC3)C2c2ccccn2)cc1OC (centres undefined) 0.85%
CCOC(=O)CC(C#N)c1cn(C)c2ccccc12 (centres undefined) 3.83%
c1ccc(-c2nnc3n2N=C(c2ccc4c(c2)OCO4)CS3)nc1 13.4%
CCC(=O)Nc1nc2ccccc2n1CCN(C)C 4.62%
O=c1cc(-c2ccco2)nc(-c2cccs2)o1 15%
Cc1cc(C)n(-c2nnc(C)n2/N=C/c2ccccc2F)n1 -1.21%
N#CCc1nc2c3c4c(sc3ncn2n1)CCCC4 9.82%
C=CCn1c(=S)[nH]c2ccccc2c1=O 6.62%
COC(=O)C1=C(C)NC(C)=C(C(=O)OC)C1c1ccccc1[N+](=O)[O-] 47.5%
CCN(CC)CCCN1C(=O)C(=O)/C(=C(/O)c2ccc(Cl)cc2)C1c1ccccn1 (centres undefined) -16.8%
CCOC(=O)CCCCC(=O)NC(CO)C(=O)NC (centres undefined) -2.55%
CC(=O)Nc1n[nH]c(S(=O)(=O)Cc2ccc(Cl)cc2Cl)n1 -13.6%
Cc1ccc(C(=O)/C=C/Nc2cccc(O)c2)cc1 37.1%
COc1ccccc1C(=O)N1CCN(Cc2ccc3c(c2)OCO3)CC1 8.7%
CCN(CC)c1nc(-c2cccc(OC)c2O)nc2ccccc12 13.8%
C[C@]12CC[C@@H]3c4ccc(O[C@@H]5O[C@H](C(=O)O)[C@@H](O)[C@H](O)[C@H]5O)cc4CC[C@H]3[C@@H]1C[C@@H](O)[C@@H]2O -8.48%
O=C(Nc1ccc(Cl)cn1)C1CCCN1S(=O)(=O)c1ccccc1 (centres undefined) -16.6%
CSc1nc2sc3c(c2c2nnnn12)CC(C)(C)OC3 9.43%
Cc1ccsc1C1NC(=O)c2c(sc3c2CCCC3)N1 (centres undefined) 45.3%
CCOC(=O)Cc1nnc(Nc2cccc(O)c2)c2ccccc12 -1.35%
CCN(CC)C(=O)c1ccc(O)c(OC)c1 -6.2%
N#Cc1c(SCC(N)=O)nsc1SCc1ccc(Cl)cc1 23.5%
COc1ccc(C(O)C(CN2CCOCC2)c2ccccc2)cc1 (centres undefined) 2.01%
Cc1cc(=O)[nH]c(COc2ccccc2)n1 6.76%
O=c1[nH]c(CN2CCCCC2)nc2c1C1(CCCC1)Cc1ccccc1-2 2.71%
O=CN1CCN(C(=O)CN2C(=O)c3ccccc3C2=O)CC1 -3.2%
COC(=O)c1ccc(CSc2ncnc3c2sc2nc(N4CCOCC4)c4c(c23)CCCC4)o1 -12.8%
CCN(CC)C(=O)COn1c(SCC(=O)N(CC)CC)nc2ccccc2c1=O -4.27%
CCC(C(=O)Nc1ncn[nH]1)(C(F)(F)F)C(F)(F)F 2.05%
CNCCCN1c2ccccc2CCc2ccccc21 39.1%
COc1cccc(C2=CC(c3ccccc3)n3ncnc3N2)c1 (centres undefined) 11.9%
Cc1cc(=O)oc(C)c1C(=O)NCCN1CCOCC1 -2.84%
O=C(CCCN1C(=O)c2ccccc2C1=O)N1CCC(c2ccccc2)C1 (centres undefined) -0.61%
O=S1(=O)C[C@@H](N2CCOCC2)[C@H](N2CCOCC2)C1 3.83%
CC1(C)NC(=O)N(CC(O)Cn2nnc3ccccc32)C1=O (centres undefined) 8.44%
CN1CCN(CCCN2c3ccccc3Sc3ccc(Cl)cc32)CC1 0.16%
Cc1ccc(S(=O)(=O)N2CCN(c3nc(C)c4c(c3C#N)CC(C)(C)OC4)CC2)cc1 30.2%
CC1(C)Cc2c(C#N)c(NCCN3CCOCC3)nc(-c3ccco3)c2CO1 3.05%
c1ccc(SCc2nc3ccccc3[nH]2)nc1 6.85%
CCOC(=O)c1cnn2c1[nH]c(=O)c1ccccc12 7.89%

Reference: PubChem BioAssay AID371 (SRMLSC, 2006)
